# Compounds with a hit are over-represented: about 3.4% of the library has one in this group of screens.
# NTR1 ag = agonists of human NTR1, primary screen, imaging, U2OS cells, beta-arrestin-GFP, high content; Neurotensin receptor type 1 (Homo sapiens), P30989; NTR1-U2OS beta-arrestin-GFP spot imaging, agonist mode; activation, % at 20 µM; actives 0.17% (n = 330,000);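 active = activation at or above 40% of the spot to cytoplasm intensity ratio, with at least 20 cells analyzed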;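 also: 0% = DMSO without peptide and 100% = 100 nM NTR1 peptide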
# TMEM16A inh = TMEM16A chloride channel inhibitors, primary screen, cell-based, HTS; actives 1.2% (n = 310,000); Anoctamin-1 (Mus musculus), Q8BHY3; HEK293 TMEM16A/YFP iodide influx fluorescence, ionomycin; normalized B-score (activity score, 25-100; higher = stronger inhibition) at 10 µM;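 active = ratio plate-corrected score three or more library SD toward inhibition, starting fluorescence score within five deviations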;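 also: score derived from kinetic fluorescence span divided by baseline fluorescence per well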
# ANO1 activ = TMEM16A chloride channel activators or potentiators, primary screen, cell-based, HTS | Anoctamin-1 (Mus musculus), Q8BHY3 | HEK293 TMEM16A/YFP-H148Q/I152L, iodide quench fluorescence; active compounds read low | B-score at 10 µM | actives 0.3% (n = 340,000) | AID 623877, 2012;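 active = fluorescence-ratio B-score plate-corrected deviation score at least 3 library SD below zero, with starting fluorescence score within 5 deviations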;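 also: channel opened by trigger with iodide after compound preincubation; score built on the fluorescence ratio of max minus min over baseline; more negative score means more quench and so TMEM16A activation or potentiation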
# MEKK2 WT-MEK5 = modulators of MEK5 binding to wildtype MEKK2, primary screen, biochemical, multiplex bead flow cytometry, Alexa488-MEK5; Mitogen-activated protein kinase kinase kinase 2 (Homo sapiens), Q9Y2U5; Alexa488-MEK5 binding to MEKK2 WT; actives lie on both sides; binding response (% of control), % at 10 µM; actives 1.1% (n = 290,000); AID 1531, 2009; in the data active = binding response below about 67% or above about 130%
# MEKK3 PB1 HTS = modulators of MEKK3-MEK5 PB1 binding, primary screen, biochemical, wildtype MEKK3, multiplex bead flow cytometry, Alexa488-MEK5 | Mitogen-activated protein kinase kinase kinase 3 (Homo sapiens), Q99759 | bead-based flow cytometry, Alexa488-MEK5 binding to MEKK3; actives lie on both sides; 0 = blocked by unlabeled MEK5, 100 = vehicle | binding response (% of control), % at 10 µM | actives 1.4% (n = 290,000);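 active = binding response more than 3 SD above or below the average of its plate-row segment, actives on both sides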;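 also: Alexa488 bead fluorescence after subtracting the streptavidin-only scavenger bead signal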
# Target sequence (Q99759 whole entry, looked up): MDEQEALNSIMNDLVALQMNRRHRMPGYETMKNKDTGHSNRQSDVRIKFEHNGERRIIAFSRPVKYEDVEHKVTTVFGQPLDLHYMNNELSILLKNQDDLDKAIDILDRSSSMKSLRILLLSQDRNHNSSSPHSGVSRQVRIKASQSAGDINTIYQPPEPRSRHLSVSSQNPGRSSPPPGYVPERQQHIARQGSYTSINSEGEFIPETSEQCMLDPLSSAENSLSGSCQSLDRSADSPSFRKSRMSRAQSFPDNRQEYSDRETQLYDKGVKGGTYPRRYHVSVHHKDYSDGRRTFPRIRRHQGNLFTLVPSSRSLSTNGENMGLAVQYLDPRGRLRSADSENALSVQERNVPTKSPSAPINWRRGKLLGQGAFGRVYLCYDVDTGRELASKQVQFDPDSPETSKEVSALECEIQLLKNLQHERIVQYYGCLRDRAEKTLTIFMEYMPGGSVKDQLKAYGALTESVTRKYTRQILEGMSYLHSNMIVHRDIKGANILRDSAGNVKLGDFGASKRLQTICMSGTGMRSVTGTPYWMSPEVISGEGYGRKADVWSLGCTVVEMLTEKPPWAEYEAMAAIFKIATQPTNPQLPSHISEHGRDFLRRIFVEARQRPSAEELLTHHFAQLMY
# MEKK2mut PB1 HTS = MEK5 binding signal on mutant MEKK2 PB1, primary screen, biochemical, multiplex bead flow cytometry, Alexa488-MEK5 | AID 1530, 2009 | percent response, % at 10 µM | Alexa488-MEK5 binding to MEKK2 mutant | actives 0.35% (n = 290,000); in the data active = percent response above about 24%, passing the limit was not always enough
# MEKK2wt confirm = modulators of MEK5 binding to wildtype MEKK2, confirmation, biochemical, single concentration, multiplex bead flow cytometry. binding response (% of control), % at 10 µM. actives 2.4% (n = 5,900). shares compounds with MEKK3 PB1 HTS. Alexa488-MEK5 binding to MEKK2 WT; actives lie on both sides; in the data active = binding response below about 16% or above about 210%; inactive = in between
# MEKK2mut confirm = mutant MEKK2 PB1-MEK5 binding signal retest – biochemical, single concentration, multiplex bead flow cytometry, confirmation | shares compounds with MEKK3 PB1 HTS | Alexa488-MEK5 binding to MEKK2 mutant | percent response, % at 10 µM | actives 2% (n = 5,900) | AID 1893, 2009; in the data active = percent response mostly above about 71%, no sharp cut-off; inactive = mostly below about 38%;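 also: higher means compound restores mutant binding toward wildtype level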
# MEKK3 confirm = MEKK3 wild-type PB1 binding to MEK5, inhibitors, confirmation, biochemical, bead multiplex flow cytometry, single concentration, wildtype; actives 1.8% (n = 5,900); AID 1894, 2009; shares compounds with MEKK3 PB1 HTS; Alexa488-MEK5 binding to MEKK3; active compounds read low; binding response (% of control), % at 10 µM;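 active = binding response below 72% of control, or above a set upper limit, though filed actives all read lower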;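 also: 100% = DMSO only wells and 0% = binding blocked by excess unlabeled MEK5; lower values mean stronger disruption of MEK5 binding to MEKK3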
# * hit, by the source's call; i = inactive; . = no result given; ! = a repeat was not active; [ ] = remark or other dose.
SMILES,NTR1 ag,TMEM16A inh,ANO1 activ,MEKK2 WT-MEK5,MEKK3 PB1 HTS,MEKK2mut PB1 HTS,MEKK2wt confirm,MEKK2mut confirm,MEKK3 confirm
N#Cc1ccccc1NC(=O)c1ccccc1OCC(=O)Nc1ccc2c(c1)oc1ccccc12,1.9,i,i,88.0,78.0*[inhibitor],-11.0,91.0,-33.0,96.0
C=CCN1c2ccccc2[C@]23C[C@@H](C(=O)OC)N(C(=O)c4ccco4)C2=NC(C(=O)OC)=C(C(=O)OC)[C@H]13,1.2,i,i,145.0*,128.0*,2.0,95.0,-9.0,97.0
CCn1c(SCC(=O)N/N=C/C=C/c2ccco2)nnc1-c1ccccc1,-0.8,i,i,106.0,128.0*,0.0,103.0,4.0,100.0
CC(C)C(C)NC(=O)COC(=O)/C=C/c1ccc(S(=O)(=O)N2CCc3ccccc32)cc1 (centres undefined),2.0,i,i,95.0,103.0,-3.0,.,.,.
COCCNC(=O)CN(C(=O)CCC(=O)Nc1ccccn1)c1ccc(C)c(C)c1,0.6,i,i,98.0,99.0,-1.0,.,.,.
O=C(O)C[C@]1(C(=O)Nc2ccc(F)cc2)CC(/C=C/c2ccccc2)=NO1,2.2,i,i,103.0,106.0,5.0,.,.,.
O=C(CSc1nnc(CNC(=O)c2ccco2)o1)Nc1ccc(F)cc1F,-0.5,i,i,103.0,102.0,3.0,.,.,.
CCOc1ccc(CN(C)C(C)C(=O)Nc2ccc([N+](=O)[O-])cc2Cl)cc1OC (centres undefined),1.0,i,i,98.0,139.0*,-2.0,103.0,3.0,100.0
CC1(C)CC(NC(=O)c2cccc([N+](=O)[O-])c2)CC(C)(C)N1,0.5,i,i,110.0,105.0,8.0,.,.,.
CC(=O)N1N=C(c2ccco2)CC1c1ccc(Br)cc1 (centres undefined),3.3,i,i,108.0,99.0,-1.0,.,.,.
C=CCN1C(=S)CC(c2ccccc2)=Nc2ccccc21,3.0,i,i,101.0,101.0,-1.0,.,.,.
CNC(=S)NCc1ccc(OC)cc1,-0.7,i,i,94.0,55.0*[inhibitor],-1.0,104.0,-1.0,101.0
CCN(CC#CCC1(O)c2ccccc2-c2ccccc21)CCO,-0.4,i,i,84.0,77.0*[inhibitor],-13.0,95.0,-6.0,98.0
c1ccc(CSc2nnc3ccc(-c4cccs4)nn23)nc1,2.8,i,i,92.0,105.0,197.0*,98.0,1.0,102.0
Clc1ccccc1CN1CCc2sccc2C1,2.5,i,i,0.0*![inhibitor],70.0*[inhibitor],-2.0,103.0,3.0,98.0
COc1cc(Cl)c(C)cc1NC(=O)c1ccc(S(C)(=O)=O)cc1,0.0,i,i,63.0,45.0*[inhibitor],-25.0,94.0,-6.0,96.0
NC(=O)c1c(NC(=O)CSc2nc3c(c(C(F)(F)F)n2)CCc2ccccc2-3)sc2c1CCCC2,0.7,i,i,98.0,105.0,6.0,.,.,.
OC(COc1cccc2ccccc12)CN1CCCC1 (centres undefined),-1.7,i,i,139.0*,103.0,10.0,133.0,15.0,103.0
Cc1c(NC(=O)c2ccc(S(=O)(=O)Nc3ccccc3F)cc2)c(=O)n(-c2ccccc2)n1C,0.1,.,i,.,.,.,.,.,.
Cc1ccc(Nc2nc(N)c3ccccc3n2)cc1Cl,0.3,i,i,152.0*,110.0,7.0,138.0,33.0,106.0
CCCCCCN(C(=O)CCl)c1ccccc1,2.9,i,i,48.0,41.0*[inhibitor],-44.0,94.0,-3.0,99.0
COc1ccc(-n2nc(C(=O)NCC(=O)NCCCN3CC(C)CC(C)C3)c3ccccc3c2=O)cc1Cl (centres undefined),-1.2,i,i,114.0,99.0,1.0,.,.,.
OC(CNCC1CCCO1)Cn1c2ccc(Cl)cc2c2cc(Cl)ccc21 (centres undefined),9.3,i,i,187.0*,104.0,34.0,170.0,49.0,113.0
CCOC(=O)c1c(NC(=O)C(=O)N/N=C/c2ccccc2O)sc2c1CCCCC2,-0.4,i,i,105.0,137.0*,0.0,100.0,0.0,103.0
O=C([C@H](Cc1ccccc1)N1C(=O)c2ccccc2C1=O)N1CCOCC1,0.6,i,i,103.0,104.0,11.0,.,.,.
SMILES,NTR1 ag,TMEM16A inh,ANO1 activ,MEKK2 WT-MEK5,MEKK3 PB1 HTS,MEKK2mut PB1 HTS,MEKK2wt confirm,MEKK2mut confirm,MEKK3 confirm
Cc1ccc(S(=O)(=O)n2[nH]c(=O)cc2NC(=O)c2cccs2)cc1,-5.7,i,.,-4.0*[inhibitor],1.0*[inhibitor],2.0,94.0,-5.0,98.0
Cc1ccccc1C(=O)NCC(=O)NNC(=O)c1cccc(Cl)c1,2.5,.,i,.,.,.,.,.,.
CCC1Oc2ccc(C)cc2N(CC(=O)NCCN2CCCCCC2)C1=O (centres undefined),0.9,i,i,137.0*,107.0,22.0,115.0,6.0,100.0
CCCC(=O)Nc1nc(-c2ccc3c(c2)CCN3S(C)(=O)=O)cs1,2.0,i,i,98.0,106.0,5.0,.,.,.
Cc1cccc(CN2CCN(CC(=O)NCCCN3CCN(c4ccc(F)cc4)CC3)C2=O)c1,1.2,i,i,180.0*,111.0,34.0,146.0,25.0,108.0
Cc1ccc2nc(N(CCCN(C)C)C(=O)c3ccco3)sc2c1,0.4,i,i,121.0,231.0*,33.0,109.0,12.0,107.0
CCOc1ccc(NS(=O)(=O)c2ccc(C(=O)NCC(c3cccs3)N3CCOCC3)cc2)cc1 (centres undefined),3.9,i,i,.,.,.,.,.,.

# Compound activity deposited in PubChem by several laboratories.
